The text below walks through data of PubChem BioAssay (NCI).

Test systems include T-47D breast; BT-549 breast; MDA-MB-435 melanoma; SW-620 colon; MCF7 breast; HCT-116 colon; HCC-2998 colon; KM12 colon.
Assay in all cases: NCI-60 one-dose screen, 48 h (100 = growth as untreated, 0 = no growth, -100 = all killed)
What all share (details): 10 µM unless noted

About 83,000 compounds went through this panel and 20% of them were active in at least one assay; those are over-represented in the sample as a whole.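 Negative percent growth values reflect cell death: -40 means 40% of the cells present at the start died, and -100 means all died.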 A number with no mark means an inactive call. Activity calls are given as the source filed them. How the source made its calls: active means growth percent below 10; inactive means the rest.

`CC(c1ccccc1)n1ccnc1CO` (stereo not drawn): the growth in the experiment on T-47D breast is 104%; in the experiment on BT-549 breast, 113%; in the experiment on MDA-MB-435 melanoma it was 98.4%; with SW-620 colon it was 97.8%; in the experiment with MCF7 breast, 97.3%; in the experiment with HCT-116 colon, 104%. In addition, the growth in the experiment with HCC-2998 colon was 90.6%; with KM12 colon, 109%.
For the compound `CC(C)(C)CC(C)(C)Nc1c(-c2ccc3c(c2)OCO3)nc2cnccn12`, the growth is 84.2% in the experiment on T-47D breast; 82.2% in the experiment on BT-549 breast; 99.1% in the experiment with MDA-MB-435 melanoma; 109% with SW-620 colon; 74.1% in the experiment on MCF7 breast; 5.36% (active) with HCT-116 colon. The growth in the experiment with HCC-2998 colon was 93.7%; in the experiment on KM12 colon, 96.2%.
Take `COc1ccc(/C=C\c2nc3ccccc3s2)cc1OP(=O)(O)O`: the growth was 41.4% in the experiment on T-47D breast; 44.3% in the experiment with BT-549 breast; -70.4% (active) in the experiment with MDA-MB-435 melanoma; 23.2% in the experiment on SW-620 colon; 21.7% with MCF7 breast; 25.9% in the experiment with HCT-116 colon. The figures for the growth in the experiment on HCC-2998 colon and in the experiment on KM12 colon were 66.9% and 31.4%, respectively.
Regarding `COc1cc2nc(Cc3ccc(C)cc3)[nH]c(=O)c2cc1OC`, the growth with T-47D breast was 107%; with BT-549 breast, 229%; in the experiment with MDA-MB-435 melanoma, 119%; with SW-620 colon it was 101%; in the experiment on MCF7 breast it was 104%; in the experiment on HCT-116 colon, 117%. Moreover, the growth with HCC-2998 colon was 106%; in the experiment with KM12 colon, 109%.
As for `COc1cccc(CCC(=O)c2cc3c(N)c(C(=O)Nc4cccc(Cl)c4C)sc3nc2C)c1`, the growth with T-47D breast was 28.2%; in the experiment with BT-549 breast, 50.6%; in the experiment with MDA-MB-435 melanoma, -54.8% (active); with SW-620 colon, 34%; with MCF7 breast it was 11.3%; in the experiment with HCT-116 colon it was 13%. In addition, the growth in the experiment with HCC-2998 colon is 6.58% (active); with KM12 colon, 19.6%.
For `O=C(CN1CCOCC1)Nc1ccc2ncnc(Nc3ccc(OCc4cccc(F)c4)c(Cl)c3)c2c1`, the growth is 18.5% in the experiment on T-47D breast; 70.8% in the experiment with BT-549 breast; 72.1% in the experiment with MDA-MB-435 melanoma; 109% in the experiment on SW-620 colon; 54.7% in the experiment on MCF7 breast; 64.5% in the experiment with HCT-116 colon. The growth with HCC-2998 colon is 88.6%; in the experiment on KM12 colon it was 83.2%.
Take `COc1ccc(-c2nc(N/N=C/c3cccc(Br)c3)nc(N3CCOCC3)c2C#N)cc1`: the growth with T-47D breast is 77%; in the experiment on BT-549 breast, 100%; with MDA-MB-435 melanoma, 87.9%; in the experiment on SW-620 colon it was 14%; in the experiment with MCF7 breast it was 59.3%; in the experiment with HCT-116 colon, 32.9%. Further, the growth in the experiment on HCC-2998 colon is 75.4%; in the experiment with KM12 colon, 44.2%.
On to `CC1(C)CC[C@]2(C(=O)NCC#CCN3CCOCC3)CC[C@]3(C)C(=CC[C@@H]4[C@@]5(C)Cc6c([nH]c7ccccc67)C(C)(C)[C@@H]5CC[C@]43C)[C@@H]2C1`, for which the growth with T-47D breast was 75.2%; in the experiment with BT-549 breast it was 101%; with MDA-MB-435 melanoma, 83.1%; in the experiment on SW-620 colon, 103%; in the experiment on MCF7 breast, 81.1%; in the experiment on HCT-116 colon it was 73.9%. Besides, the growth is 105% with HCC-2998 colon and 91.3% in the experiment with KM12 colon.
Turning to `O=C(CCN1CCCC1)Nc1ccc2c(NCc3ccc(F)cc3)c3ccccc3nc2c1`, the growth in the experiment with T-47D breast was -5.76% (active); in the experiment on BT-549 breast, 18.5%; in the experiment on MDA-MB-435 melanoma, -53.4% (active); in the experiment with SW-620 colon it was -31.3% (active); with MCF7 breast it was -12.2% (active); in the experiment on HCT-116 colon, -29.9% (active). Further, the figures for the growth in the experiment on HCC-2998 colon and with KM12 colon were -32.5% (active) and -6.48% (active), respectively.
Take `CCNC(=S)NNC(=O)c1cc2ccc1CCc1ccc(cc1)CC2`: the growth in the experiment with T-47D breast was 95.8%; in the experiment on BT-549 breast, 102%; in the experiment with MDA-MB-435 melanoma it was 100%; with SW-620 colon, 101%; in the experiment on MCF7 breast, 93.6%; in the experiment on HCT-116 colon, 92.5%. The results for the growth in the experiment with HCC-2998 colon and with KM12 colon were 103% and 102%, respectively.
Consider `C=C1C(=O)O[C@H]2[C@H]1CC/C(COC(=O)NCCc1c[nH]c3ccc(Cl)cc13)=C\CC[C@@]1(C)O[C@@H]21`, for which the growth in the experiment on T-47D breast was -40% (active); in the experiment on BT-549 breast, -52.9% (active); with MDA-MB-435 melanoma, -91.5% (active); in the experiment on SW-620 colon it was -87.4% (active); with MCF7 breast, 8.5% (active); in the experiment on HCT-116 colon, -88.9% (active). Also, the growth in the experiment with HCC-2998 colon is 55.1%; with KM12 colon, 11.3%.
In the case of `O=C1CCC(NC(=S)Nc2ccccc2)N1` (stereo not drawn), the growth with T-47D breast was 103%; in the experiment on BT-549 breast it was 114%; in the experiment with MDA-MB-435 melanoma, 109%; with SW-620 colon, 107%; in the experiment with MCF7 breast, 97.3%; in the experiment on HCT-116 colon, 97.6%. The figures for the growth in the experiment with HCC-2998 colon and with KM12 colon were 98.7% and 98%, respectively.
Consider `COc1ccc(C(=O)c2cc(C)c(OC)c(C)c2)c(OC)c1N(C(=O)C(Cl)Cl)C(=O)C(Cl)Cl`, for which the growth in the experiment on T-47D breast was 52.4%; with BT-549 breast it was 5.7% (active); in the experiment on MDA-MB-435 melanoma it was -37.5% (active); in the experiment on SW-620 colon, 19%; in the experiment with MCF7 breast, 13.4%; with HCT-116 colon it was 4.88% (active). Moreover, the values for the growth in the experiment on HCC-2998 colon and in the experiment on KM12 colon were 14.7% and 5.55% (active), respectively.
Turning to `NC(=O)c1cccc(-c2ccccc2N2CCCCC2)c1`, the growth with T-47D breast is 83%; with BT-549 breast it was 101%; in the experiment with MDA-MB-435 melanoma, 100%; with SW-620 colon, 108%; in the experiment on MCF7 breast it was 92.5%; in the experiment on HCT-116 colon, 89.4%. Further, the growth in the experiment on HCC-2998 colon is 102%; in the experiment on KM12 colon, 99.1%.
For `Cn1c(COC(=O)NCCn2ccnc2)nc2c(N3CCOCC3)nc(-c3ccccc3)nc21`, the growth in the experiment on T-47D breast is -36.1% (active); in the experiment on BT-549 breast, -78.2% (active); in the experiment with MDA-MB-435 melanoma, -91.2% (active); in the experiment with SW-620 colon it was -68.8% (active); in the experiment on MCF7 breast it was -67% (active); in the experiment on HCT-116 colon, -74.6% (active). Moreover, the growth is -82.1% (active) in the experiment on HCC-2998 colon and -69.3% (active) with KM12 colon.
For `COc1ccc(C2=C(c3ccccc3)c3ccc(OC(C)=O)cc3OC2(C)C)cc1`, the growth is 83.9% in the experiment with T-47D breast; 140% with BT-549 breast; 80.5% with MDA-MB-435 melanoma; 82.1% with SW-620 colon; 93.9% with MCF7 breast; 88.9% in the experiment on HCT-116 colon. Further, the growth in the experiment with HCC-2998 colon was 86.5%; with KM12 colon it was 52.7%.
